# Assay results: PubChem BioAssay (Tox21)
# Inconclusive results are not listed. Activity calls are given as the source filed them. The call rests on the fitted dose curve; in most records, active means well fitted cell-killing curve with a large enough effect in the repeat runs; inconclusive means weak or mixed curves, or effect the other way; inactive means flat fitted curve, though single readings scatter.
# Assay: qHTS assay to identify small molecule agonists of the androgen receptor (AR) signaling pathway in the presence of an antagonist - cell viability counter screen (AID 1259379); further: nearly all actives have a fitted effect of over 25% in size
# Details: MDA-kb2 viability, CellTiter-Fluor, 16 h; series mostly up to 92.4 µM; activity change, negative = cytotoxicity: at the top concentration
# Excerpt: National Center for Advancing Translational Sciences [NCATS]
# NIH Chemical Genomics Center [NCGC]
# U.S. Environmental Protection Agency [EPA]
# National Institutes of Environmental Health Sciences [NIEHS]
# National Toxicology Program [NTP]
# U.S. Food and Drug Administration [FDA]
# Androgen receptor (AR) is an important member of nuclear receptor family. Its signaling plays a critical role in AR-dependent prostate cancer and other androgen related diseases. Considerable attention has been given in the past decades to develop methods to study and screen for the environmental chemicals that have the potential to interfere with metabolic homeostasis, reproduction, developmental and behavioral functions. Therefore AR binding assay for screening against androgen agonists and antagonists can be used to identify potential endocrine disruptors.
# MDA-kb2 cells (from ATCC, deposited by Wilson et al.) are human breast carcinoma cells that were stably transfected with a luciferase reporter gene under control of the MMTV promoter that contains response elements for both androgen receptor (AR) and glucocorticoid receptor (GR). This particular screening for measuring luciferase reporter gene activity using MDA-kb2 cells against Tox21 10K library compounds is a confirmation study on agonist mode screening in the presence of AR-antagonist compound (Nilutamide) at 3.0uM final concentration. The cytotoxicity of the compounds was tested in parallel by measuring the cell viability using CellTiter-Fluor assay system (Promega, Madison, WI) in the same wells.
# Tox21 Assay Protocol Summary:
# MDA-kb2 cells (cells cultured without CO2) were dispensed at 3,000 cells/well in 4uL of culture medium into white wall/solid-bottom 1536-well plates (Corning Life Sciences, Corning, NY) using a Multidrop Combi (Thermo Fisher Scientific Inc., Waltham, MA) dispenser. The assay plates were incubated at 37C and 0% CO2 for 5hr. One uL of 3.0uM (final concentration) Nilutamide or assay buffer was added using two separate tips of Flying Reagent Dispenser (FRD, Aurora Discovery, San Diego, CA). Then 23nL of compounds dissolved in DMSO at 15 concentrations and positive controls were transferred to the assay plates using a Pintool station (Wako, San Diego, CA). The assay plates were incubated at 37C and 0% CO2 for 16 hr. After 15hr incubation at 37C, 1uL/well CellTiter-Fluor reagent (Promega Corporation) was added to each well of the assay plates using FRD. After 1hr incubation at 37C and 0% CO2, the fluorescence signal was measured using a ViewLux plate reader (PerkinElmer, Shelton, CT).
# On the % scale 0 is the no-effect control and ±100 the full control effect; potency means the concentration at half of the fitted maximal effect.
Compound,"activity change, negative = cytotoxicity",Potency
CCCCCCCCS,0.787% (inactive),–
CCCOC(C)=O,-3.16% (inactive),–
Oc1ccc(Oc2ccccc2)cc1,0.36% (inactive),–
CCOC(=O)CC(O)(CC(=O)OCC)C(=O)OCC,0.746% (inactive),–
CCC1=C(C)CN(C(=O)NCCc2ccc(S(=O)(=O)NC(=O)NC3CCC(C)CC3)cc2)C1=O (stereo not given),1.33% [at 42.5 µM] (inactive),–
Clc1nc2ccccc2nc1Cl,–,24.6 µM (active)
C/C=C1\[C@H]2C=C(C)C[C@]1(N)c1ccc(=O)[nH]c1C2,-1.91% [at 42.5 µM] (inactive),–
COC(=O)C(C)(C)C,-0.977% (inactive),–
Cc1ccc2c(Cl)cc(Cl)c(O)c2n1,4.13% [at 42.5 µM] (inactive),–
CC(C)=CCC/C(C)=C/C=N/O,-1.49% (inactive),–
O=[N+]([O-])c1ccc(Cl)cc1Cl,3.83% (inactive),–
C=CC(C)CCC=C(C)C (stereo not given),-1.17% (inactive),–
CCN(CCCCOC(=O)c1ccc(OC)c(OC)c1)C(C)Cc1ccc(OC)cc1 (stereo not given),1.28% [at 42.5 µM] (inactive),–
CCCCCCCCC(=O)OCC(C)OC(=O)CCCCCCCC (stereo not given),5.63% (inactive),–
OCCc1ccncc1,0.207% (inactive),–
CC(=O)c1ccc(Cl)c(Cl)c1Cl,-1.12% (inactive),–
O=C(Cl)c1cc(Cl)cc(Cl)c1,2.77% (inactive),–
CC(=O)Oc1cccc2c1C(=O)c1c(OC(C)=O)cc(C(=O)O)cc1C2=O,–,26.6 µM (active)
CCCCCCCCNC,0.815% (inactive),–
CCCCCCCCCCCCCCCCN,0.23% [at 42.5 µM] (inactive),–

Compound,"activity change, negative = cytotoxicity",Potency
CC(C)=CCC[C@H](C)CCO,1.06% (inactive),–
CO[C@@H]1COCC[C@@H]1N[C@@H]1CC[C@@](C(=O)N2CCc3ncc(C(F)(F)F)cc3C2)(C(C)C)C1,2.76% (inactive),–
CC(CC(C#N)(c1ccccc1)C(C)C)N(C)C (stereo not given),-0.0302% [at 42.5 µM] (inactive),–
O=C(O)c1ccccc1-n1cc(C(=O)O)c(=O)c2cc(Nc3c(F)cc(F)cc3Cl)c(Cl)cc21,0.0172% (inactive),–
CC[C@H](NC(C)C)[C@H](O)c1ccc(O)c2[nH]c(=O)ccc12,0.428% [at 42.5 µM] (inactive),–
C[C@H](N)C(=O)N[C@@H](C)C(=O)NC1[C@H]2CN(c3nc4c(cc3F)c(=O)c(C(=O)O)cn4-c3ccc(F)cc3F)C[C@@H]12 (stereo not given in full),2.16% [at 42.5 µM] (inactive),–
CCCCCCCCCCCCCCCCCCCl,1.57% [at 8.39 µM] (inactive),–
CCC[Si](OC)(OC)OC,0.932% (inactive),–
CC(C)NC(=O)c1ccccc1N,0.0305% (inactive),–
CCCCCCC/C=C/C=O,4.58% (inactive),–
CC1(C)CC(O)CC(C)(C)N1[O],-3.82% (inactive),–
Cc1c(Cl)cccc1Nc1ccccc1C(=O)O,4.47% [at 42.5 µM] (inactive),–
O=C1c2ccccc2C(=O)c2c1ccc(O)c2O,–,23.7 µM (active)
CC(CCl)OC(C)CCl (stereo not given),-1.06% (inactive),–
CCC(C(=O)O)c1ccc(N2Cc3ccccc3C2=O)cc1 (stereo not given),0.59% [at 42.5 µM] (inactive),–
CCCC1CCOC(C)S1 (stereo not given),1.41% (inactive),–
Cc1cc(SC2=C(O)C[C@@](CCc3ccc(N)cc3)(C(C)C)OC2=O)c(C(C)(C)C)cc1CO,-7.3% (inactive),–
Cc1ccc(NC=O)c(C)c1,1.93% (inactive),–
Cc1c(N=C=O)cccc1N=C=O,-0.34% (inactive),–
CC(=O)Nc1cccc(N)c1,0.302% (inactive),–
